MITF primary: human MITF inhibition, primary screen; inhibition, % at 2.6 µM; AlphaScreen MITF homodimerization, bead proximity signal; O75030; 0.91% of 650,000 active; in the data active = inhibition above about 50%
TEAD-YAP inh: TEAD-YAP interaction inhibition. HEK-TIYL cells, TEAD-Gal4/YAP UAS-luciferase luminescence. inhibition, % at 9.12 µM. 1.4% of 640,000 active; in the data active = inhibition above about 32%
FBW7 activator: human FBW7 E3 ligase activation, primary screen | AlphaScreen FBW7–phospho-cyclin E peptide binding, activator screen | normalized activity (activation), % at 26.1 µM | Q969H0 | 0.13% of 650,000 active; in the data active = normalized activity above about 1.9%;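 also: purified mutant Fbw7 with reduced substrate affinity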
Target sequence (Q969H0 whole entry, looked up): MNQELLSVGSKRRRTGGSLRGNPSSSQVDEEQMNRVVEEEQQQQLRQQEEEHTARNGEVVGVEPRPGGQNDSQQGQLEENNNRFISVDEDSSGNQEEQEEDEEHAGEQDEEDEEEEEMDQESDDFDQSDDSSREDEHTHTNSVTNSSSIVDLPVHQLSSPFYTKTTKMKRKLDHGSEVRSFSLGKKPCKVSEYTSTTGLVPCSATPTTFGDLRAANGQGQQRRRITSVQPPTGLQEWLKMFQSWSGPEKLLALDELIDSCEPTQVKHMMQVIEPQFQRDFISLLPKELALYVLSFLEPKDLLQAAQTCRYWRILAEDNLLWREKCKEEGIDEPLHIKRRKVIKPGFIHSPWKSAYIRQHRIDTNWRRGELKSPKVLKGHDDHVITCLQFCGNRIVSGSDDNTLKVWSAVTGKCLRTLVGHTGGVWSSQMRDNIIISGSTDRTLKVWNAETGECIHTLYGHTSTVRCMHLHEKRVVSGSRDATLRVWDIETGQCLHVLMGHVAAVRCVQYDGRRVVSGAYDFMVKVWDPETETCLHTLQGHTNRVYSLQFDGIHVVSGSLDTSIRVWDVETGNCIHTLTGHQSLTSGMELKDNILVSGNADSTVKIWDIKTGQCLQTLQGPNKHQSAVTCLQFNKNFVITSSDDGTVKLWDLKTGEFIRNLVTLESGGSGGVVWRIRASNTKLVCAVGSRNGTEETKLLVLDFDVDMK
GPR151 ag: human GPR151 activation; Q8TDV0; PathHunter beta-arrestin GPR151 cells, luminescence; activation, % at 11.2 µM; 1% of 650,000 active; in the data active = activation above about 4.9%
Each line names hits and unclear results; the compound was inactive in the other large screens. Shown are actives, neighbours in structure and some others; about 3.5% of the full set was active somewhere.

Cn1ncc2cc(Nc3ncc4ccc(-c5cn[nH]c5)cc4n3)ccc21	TEAD-YAP inh 71
Cc1ccc(-c2nc(-c3ccccn3)no2)cc1[N+](=O)[O-]	TEAD-YAP inh 55
O=C(NN(c1ccccc1)C1CCS(=O)(=O)C1)C12CC3CC(CC(C3)C1)C2 (centres undefined)	none
COc1ccc(Br)cc1CNC1CCCC1	none
Cc1ccc(/C=C2/SC(=S)N(Cc3cccnc3)C2=O)cc1	none
CCc1ccc2nc3sc(C(N)=O)c(N)c3cc2c1	TEAD-YAP inh 91.5
O=C(Nc1nnc(C23CC4CC(CC(C4)C2)C3)s1)c1ccccc1	TEAD-YAP inh 42
Cc1cccn2c(=O)c(/C=C(\C#N)C(=O)NC3CCCC3)c(Oc3ccccc3F)nc12	none
CC(=O)N1CCN(C2=NC(=O)/C(=C\c3ccccc3OC(C)C)S2)CC1	none
Cc1cccc(N(C)c2ccnc3c(-c4cccc(CO)c4)cnn23)c1	TEAD-YAP inh 76
CCOc1cc2c(cc1OCC)C1C(C(=O)N(CC)CC)c3ccccc3C(=O)N1CC2 (centres undefined)	TEAD-YAP inh 32
CC1CN(CCOc2ccc(Cl)cc2Br)CC(C)O1 (centres undefined)	none
COc1ccc2nc3c(cc2c1)c(N)nn3C(=O)c1ccc(F)cc1	TEAD-YAP inh 36
CCCCc1ccc(C(=O)Nc2cnc3ccccc3c2)cc1	TEAD-YAP inh 40
O=C1NC(=S)S/C1=C\c1ccc(-c2ccc(C(=O)O)cc2)o1	none
COc1ccc(C(=O)NC2(C(F)(F)F)N=C3SCCN3C2=O)cc1OC (centres undefined)	none
COC(=O)CSc1cccc2cccnc12	none
CC(C)n1c(Nc2ccc(-n3ccnc3)cc2)nc2c(Nc3ccccc3)ncnc21	TEAD-YAP inh 49
CC(=O)c1ccc(NC(=O)c2cc(-c3ccccc3C)nc3ccccc23)cc1	none
COc1cc(COc2cccc3ccc(N4CCN(C(=O)c5ccco5)CC4)nc23)cc(OC)c1	TEAD-YAP inh 35
COc1cccc(-c2ccc3nnc(SCC(=O)N4CCN(c5ccccc5)CC4)n3n2)c1	TEAD-YAP inh 32.8
Cc1ccc(/C=C2/SC(=S)N(CCCC(=O)O)C2=O)cc1	TEAD-YAP inh 86
O=C(Nc1nnc(C23CC4CC(CC(C4)C2)C3)s1)c1ccco1	FBW7 activator 1.9
COc1cc(/C=C(\C(=O)c2ccc(C)cc2)c2nc3ccccc3o2)cc(OC)c1OC	TEAD-YAP inh 69
COc1cc(C(=O)N2CCCc3ccccc32)cc(OC)c1OC	none
Cc1ccnc(NS(=O)(=O)c2ccc(Br)cc2)c1	none
Cc1cc2nc3s/c(=C/c4ccc(N5CCN(C)CC5)c([N+](=O)[O-])c4)c(=O)n3c2cc1C	TEAD-YAP inh 37.7
O=C(NC1CC1)c1ccc(-c2nc(NCc3nc4ccccc4[nH]3)c3ncn(C4CCCCC4)c3n2)cc1	TEAD-YAP inh 44.8
COc1cccc(C(=O)N2CCN=C2SCc2cccc([N+](=O)[O-])c2)c1	none
CC12CCC(C(=O)Nc3ccccc3[N+](=O)[O-])(CC1=O)C2(C)C (centres undefined)	none
CC(=O)Nc1ccc(N2C(=O)C=CC2=O)cc1C	none
CCc1cc2c3c(c1)C1(C(=O)N3C(C)(C)C=C2C)C(C#N)=C(N)OC2=C1C(=O)CC(C)(C)C2 (centres undefined)	none
O=C1NC(=S)N/C1=C/c1ccc2c(c1)OCO2	TEAD-YAP inh 36
CC(C)CCNC(=O)C(=O)NCCc1ccc(Cl)cc1	none
Oc1ccc(CCNc2ccnc(Nc3ccc4ncccc4c3)n2)cc1	none
Nc1c(C(=O)NCc2ccccc2)nnn1Cc1cccc(C(F)(F)F)c1	TEAD-YAP inh 48.4
CCOc1ccccc1NC(=O)CCc1nnc2ccc(N3CCCCC3)nn12	none
Cc1cccc(C)c1NC(=O)CS(=O)CC(=O)NCC1OCCc2ccccc21 (centres undefined)	none
O=C(N/N=C/c1ccncc1)c1ccccc1F	none
O=C(Nn1c(=S)[nH]c2ccccc2c1=O)c1ccc(Br)cc1	none
Cc1ccc(C)c(C(Nc2ccccn2)c2ccc3cccnc3c2O)c1 (centres undefined)	TEAD-YAP inh 75.6
CCc1nn2cc(-c3ccc(F)cc3)nc2s1	TEAD-YAP inh 39.6
CCN1CCN(S(=O)(=O)c2cc(C(=O)Nc3ccc(Oc4ccccc4)cc3)ccc2F)CC1	TEAD-YAP inh 66
O=C(Cc1cccs1)Nc1cccc(-c2ccc(N3CCCCC3)nn2)c1	TEAD-YAP inh 51.5
O=C(CSC1CC(=O)N(c2cccc(Cl)c2)C1=O)Nc1ccc(Cl)c(Cl)c1 (centres undefined)	none
COc1ccc(C2=CC(c3cccc(OC)c3)n3ncnc3N2)cc1 (centres undefined)	TEAD-YAP inh 42.6
CCOc1ccc(C(=O)Nc2ccc(OC)cc2OC)cc1	none

High-throughput results deposited in PubChem BioAssay by The Scripps Research Institute Molecular Screening Center.
